40 compounds from PubChem BioAssay (NCI) can be followed below.

The panel holds about 83,000 compounds, 20% with a hit somewhere; the sample as a whole holds those more often.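 In brief: 96-well plates, 48 h treatment, single concentration, percent growth endpoint.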 A number with no mark means an inactive call. The source made the active and inactive calls.

The subject of the experiment is A549/ATCC NSCLC. Put plainly: NCI-60 one-dose screen, 48 h (100 = growth as untreated, 0 = no growth, -100 = all killed). As to conditions: 10 µM unless noted. As for the experimental part: Growth inhibition of the A549/ATCC human Non-Small Cell Lung tumor cell line is measured as a screen for anti-cancer activity. Cells are grown in 96 well plates and exposed to the test compound for 48 hours. Compounds are tested at a single concentration, which is 10^-5 M for most compounds. The reported endpoint is percent growth (GI% or GIPRCNT), where numbers from 0 - 100% represent growth inhibition, and numbers from -100% - 0 represent cell death. For example, a value of 40 represents 60% growth inhibition. A value of 0 means no net growth occurred over the course of the experiment. A value of -40 indicates 40% of cells at the beginning of the experiment died by the end of the experiment. A value of -100 means all cells are dead at the end of the experiment.
NCI-60 Human Tumor Cell Lines Screen was performed using the standard one-dose NCI protocol, which is described in more detail at https://dtp.cancer.gov/discovery_development/nci-60/default.htm.
Compounds with GIPRCNT values below 10 were considered active. Activity score was based on GIPRCNT using the following formula: […]
Score is 0 for GIPRCNT values of 100 or above, 50 for GIPRCNT values of 0, and 100 for GIPRCNT values of -100.
As for `O=c1[nH]c(-c2ccc(Cl)cc2)cn1-c1ccc(-n2cc(-c3ccc(Cl)cc3)[nH]c2=O)cc1`, the growth was 93.4%.

For `N=C(N)SCc1cccc2c(CSC(=N)N)cccc12`, the growth is 96.6%.

As to `CC(C)c1ccc(C(=O)Nc2sc3cc(O)ccc3c2C#N)cc1`, the growth was 44.6%.

In the case of `CCN(CCO)CC(C)Nc1ccc([N+](=O)[O-])c2sc3ccccc3c(=O)c12` (stereo not given), the growth was 12.2%.

Regarding `Nc1c(C(=O)O)cc(Cl)cc1[N+](=O)[O-]`, the growth is 97.6%.

As to `CC(=O)N/C(=C1/OC(C(O)C(O)C(O)CO)CN1C)[P+](c1ccccc1)(c1ccccc1)c1ccccc1` (stereo not given), the growth was 102%.

Consider `CCOC(=O)c1c(C)nc2ccccc2c1/C=C/c1ccc(OC)cc1`, for which the growth is 57.6%.

For the compound `COC(=O)/C(CCC=C(C)C)=C1\[C@@H](OC(C)=O)C[C@@]2(C)[C@H]1CC(=O)[C@H]1[C@@]3(C)CCC(N4CCCC4)[C@@H](C)[C@@H]3CC[C@@]12C` (stereo not given in full), the growth was 104%.

`Cn1cc(C(=O)c2nc(-c3c[nH]c4ccc(Br)cc34)no2)c2cc(Br)ccc21`: the growth is 32.1%.

As for `COc1cc2c(/C=C3\C(=O)Nc4ccccc43)c(C(=O)O)[nH]c2cc1C`, the growth is 106%.

Consider `C=C1C(=O)O[C@H]2[C@H]1CC/C(COC(=O)NCc1ccc(Cn3c(=O)sn(-c4ccc(OC)cc4)c3=O)cc1)=C\CC[C@@]1(C)O[C@@H]21`, for which the growth was 97.7%.

Turning to `COc1ccc(OC)c(-c2cn3nc(-c4c[nH]c5ccc(Br)cc45)sc3n2)c1`, the growth was 14.5%.

In the case of `Cc1ccc(C)c2c1C(O)(C#Cc1ccccc1)c1ccccc1C2(O)C#Cc1ccccc1` (stereo not given), the growth was 47.5%.

Turning to `C=CCn1c(SCC(=O)Nc2ccc(C(=O)/C=C/c3ccc(OC)cc3)cc2)nnc1-c1ccccc1`, the growth is 83%.

For `N=c1c2c(=N)n3c(nc2nc2n1-c1ccccc1Sc1ccccc1-2)sc1cc(Cl)ccc13`, the growth is 14%.

On to `CC(C)C[C@@H](C(=O)N[C@H](C(=O)OC1CCCC1)c1ccccc1)[C@H](O)C(=O)NO`, for which the growth was 56%.

Take `Cc1ccc(-c2nc(C(Cl)Cl)nc3cc(C)nn23)cc1`: the growth is -4.14% (active).

Regarding `CCn1cc(C(=O)NN=C2CCCCCC2)c(=O)c2ccc(C)nc21`, the growth is 82.6%.

In the case of `NC(=S)N/N=C/c1cn(-c2ccccc2)nc1-c1cc2ccccc2oc1=O`, the growth was 46.4%.

For `COc1ccc2c(c1)c(-c1cc(-c3cn(C)c4ccc(OC)cc34)on1)cn2C`, the growth is 109%.

Take `CCCCCCC(CCCC)COC(=O)c1ccc(Cl)cc1` (stereo not given): the growth was 117%.

As to `Cc1ccc(N=Nc2c(N)nn(-c3ccccc3)c2N)cc1`, the growth is 29.3%.

On to `CCOC(=O)C1CCN(c2ccc(N3C[C@@H](CNCc4ccc(C(=N)N)cc4)OC3=O)cc2)CC1`, for which the growth was 104%.

As to `CN(C)c1ccc(-c2cc(-c3ccc(Nc4nc(Nc5ccc(Cl)cc5)nc(Nc5ccc(Cl)cc5)n4)cc3)nc(N)c2C#N)cc1`, the growth is 72.3%.

Turning to `Cn1cc(-c2ccc3cc(-c4ccc(CC(=O)Nc5cc(C(C)(C)C)on5)cc4)cnc3c2)cn1`, the growth is 16.5%.

`Cc1ccc(S(=O)(=O)n2cc(C3C(Cl)C(=O)N3c3ccc(N4CCOCC4=O)cc3)c3ccccc32)cc1` (stereo not given): the growth was 79.6%.

As to `COc1cc(/C=C\c2cc(/C=C\c3ccc(O)c(OC)c3)n(C(=O)CNc3ccc(Cl)cc3)n2)ccc1O`, the growth was 19.5%.

With `COc1ccc(-c2oc(=O)ccc2-c2cc(OC)c(OC)c(OC)c2)cc1O`, the growth is 26%.

On to `O=C(CCCCl)NNc1nccc(Nc2ccc(S(=O)(=O)Nc3ccncc3)cc2)n1`, for which the growth is 96.6%.

On to `CCOC(=O)c1c(C)nc2c(c1N)CC(=O)N2Cc1cc(OC)c(OC)c(OC)c1`, for which the growth is 40.7%.

For `Cc1c2cc[nH]c(=O)c2c(C)c2c1[nH]c1ccc(OC(=O)c3ccccc3)cc12`, the growth was 6.49% (active).

On to `CCN(CC)CCCNCc1cc(-c2ccccc2)nc2cc(Cl)ccc12`, for which the growth was 57.4%.

For the compound `COc1ccc(C2=C/C(=C\c3ccc(Cl)cc3)C(=O)N2/N=C/c2ccc(Cl)cc2)cc1`, the growth was 80.7%.

In the case of `Nc1c(C(=O)Nc2ccccn2)sc2nc3c(cc12)C(O)CCC3` (stereo not given), the growth was 36.4%.

Take `CN1C(=O)N(C)C2C1NC(=S)N2/N=C/C=C/c1ccccc1[N+](=O)[O-]` (stereo not given): the growth is 31.3%.

Turning to `Cc1cc2nc3c4ccccc4n(CCN(C)C)c3nc2cc1C`, the growth is -33.8% (active).

`COc1ccc(/C(C)=C(\c2ccc(Cl)cc2)c2ccc(OCCN3CCCC3)cc2)cc1`: the growth is 25.5%.

For the compound `C#CC#CC#CC#CC#CC#CC#CC#CC[C@H]1OC[C@@H](COC(=O)O[C@@H](C(=O)O[C@H]2C[C@@]3(O)[C@@H](OC(=O)c4ccccc4)[C@@H]4[C@]5(OC(C)=O)CO[C@@H]5C[C@H](O)[C@@]4(C)C(=O)[C@H](OC(C)=O)C(=C2C)C3(C)C)[C@@H](NC(=O)c2ccccc2)c2ccccc2)O1`, the growth is 52.4%.

Consider `C=CCN=C(N)SCCCCCCSC(N)=NCC=C`, for which the growth was 86.8%.

With `Cc1ccccc1OCC(O)COc1ccccc1C`, the growth is 84.2%.
